Holding throughout (test): NCI-60 one-dose screen, 48 h (100 = growth as untreated, 0 = no growth, -100 = all killed)
What all share (details): 10 µM unless noted

Test [1] relates to SR leukemia.
The test system of test [2] is OVCAR-8 ovarian.
The test system of test [3] is OVCAR-5 ovarian.
Test [4] relates to OVCAR-4 ovarian.
The subject of test [5] is SK-OV-3 ovarian.
In test [6] the test system is IGROV1 ovarian.
Test [7] concerns OVCAR-3 ovarian.
The subject of test [8] is HS 578T breast.
For test [9], the system named is NCI/ADR-RES ovarian.
Test [10] has as its system T-47D breast.
Test [11] has as its system BT-549 breast.
In test [12] the test system is MDA-MB-435 melanoma.
Test [13] concerns SW-620 colon.
Test [14] concerns MCF7 breast.
For test [15], the system named is HCT-116 colon.
For test [16], the system named is HCC-2998 colon.
Test [17] has as its system KM12 colon.
In test [18] the test system is RPMI-8226 leukemia.

Structures are written as SMILES. About 83,000 compounds went through this panel and 20% of them were active in at least one assay; those are over-represented in the sample as a whole.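 Cells were grown in 96-well plates and exposed to the test compound at a single concentration for 48 hours; results are reported as percent growth, with values below 10 considered active.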 Unmarked numbers belong to inactive results. Calls of active or inactive are those of the source.

Take `O=S(=O)(Nc1ccc(I)cc1Cl)c1ccc(-c2cnc(C3CC3)o2)cc1`: the growth is 34.5% in [1]; 62.2% in test [2]; 75.4% in [3]; 67% in test [4]; 57.8% in test [5]; 43.2% in [6]. The growth is -10.4% (active) in test [7]; 17.3% in [8]; 28.1% in test [9]; 31.7% in test [10]; 34.9% in test [11]; -4.66% (active) in test [12]. Further, the growth in test [13] was 17.9%; in test [14], 23.1%; in [15], 22.1%; in [16] it was 78.6%; in test [17], 26%.
On to `COc1cc2nc(Cl)nc(Nc3cccc(C4=Nc5c(N)nc(N)nc5NC(c5ccc(F)cc5)C4)c3)c2cc1OC` (stereo unspecified), for which the growth in test [18] was -3.6% (active); in [2] it was 51.6%; in test [3], 107%; in [4] it was 96.6%; in test [5] it was 117%; in test [6], 80.8%. The growth in [7] was 61%; in [8], 86.1%; in test [9], 80%; in test [10], 63.7%; in [11], 78.1%; in test [12] it was 77.2%. Further, the growth in [13] is 12.7%; in test [14], -5.06% (active); in test [15], -41.7% (active); in [16], 22.9%; in test [17], 34.1%.
Turning to `COc1cc(OC)c(/C=C/S(=O)(=O)Cc2ccc(OC)c(NCC(=O)NO)c2)c(OC)c1`, the growth was 12.2% in test [1]; 8.29% (active) in test [2]; 33.6% in test [3]; 37.3% in test [5]; 9.44% (active) in test [6]; 2.98% (active) in [7]. The growth in [8] is 17%; in [9], 7.63% (active); in test [10] it was 74.3%; in test [11], 11.6%; in test [12], -8.04% (active); in test [13], 28.3%. Moreover, the growth was 11% in test [14], 3.2% (active) in test [15], 14.2% in test [16] and 4.53% (active) in test [17].
With `C=CCn1c(SCC(=O)Nc2ccc(C(=O)/C=C/c3cccc([N+](=O)[O-])c3)cc2)nnc1-c1c[nH]c2ccccc12`, the growth in test [18] is 11.9%; in test [2], 90.4%; in [3] it was 96.8%; in test [4] it was 74.9%; in [5], 106%; in test [6], 82.7%. The growth in test [7] was 99.8%; in [8] it was 102%; in [9], 101%; in test [10] it was 59.8%; in test [11], 117%; in [12], 98.4%. In addition, the growth in test [13] is 98.7%; in [14], 25.4%; in [15], -32.6% (active); in [16], 86%; in [17] it was 93.4%.
For `O=C(Nc1cccc(C(F)(F)F)c1)c1cc(-c2ccc(F)cc2F)ccc1O`, the growth in test [1] was 24%; in test [2] it was 11.5%; in test [3], 9.98% (active); in test [4] it was 12.4%; in test [5], -0.0407% (active); in test [7] it was 9.88% (active). Moreover, the growth in [8] was -5.22% (active); in test [9], 4.03% (active); in test [10] it was 2.56% (active); in test [11] it was 1.83% (active); in [12], 4.23% (active); in [13], 10.8%. Moreover, the growth is 2.4% (active) in [14], 3.8% (active) in [15], 15.2% in test [16] and 3.77% (active) in [17].
Turning to `CC(C)(C)c1ccc(CC(=O)Nc2sc3c(c2C(N)=O)CCC(=O)C3)cc1`, the growth is -20.7% (active) in test [18]; 11.1% in test [2]; 7% (active) in [3]; -32.2% (active) in [4]; 9.81% (active) in [5]; 8.85% (active) in test [6]. In addition, the growth is -36% (active) in test [7]; 33.6% in test [8]; 3.51% (active) in test [9]; -15.4% (active) in test [10]; 9.57% (active) in [11]; 1.24% (active) in [12]. Further, the growth in [13] is 3.83% (active); in test [14], 5.89% (active); in [15], 5.7% (active); in test [16] it was 25.5%; in [17], -3.85% (active).
For the compound `N#Cc1c(-c2cccs2)cc(-c2cnccn2)nc1SCC(=O)c1ccc(F)cc1`, the growth in [1] is 81.3%; in [2], 99.5%; in [3], 88%; in [4], 76%; in [5], 104%; in test [6], 78.1%. Also, the growth in test [7] is 118%; in test [8] it was 94.2%; in [9] it was 96.4%; in test [12], 93.3%; in test [13], 96.7%; in test [14], 85.7%. Further, the figures for the growth in [15], in test [16] and in test [17] were 96.6%, 117% and 99%, respectively.
As to `COc1cc(OC)c(S(N)(=O)=O)cc1C(C)=O`, the growth in test [2] was 104%; in [3], 107%; in test [4], 102%; in test [5] it was 109%; in test [6], 112%; in [8], 112%. Besides, the growth in test [9] is 111%; in test [10], 98.3%; in test [12], 107%; in test [13], 113%; in test [14] it was 89.8%; in test [15] it was 114%. The growth in [16] is 106%; in test [17] it was 104%.
On to `N#Cc1ccccc1Cn1c2nc(=N)c3ccccc3c-2nc2ccccc21`, for which the growth in test [18] was 77.2%; in test [2], 66.4%; in test [3], 78.6%; in test [4], 29.8%; in test [5] it was 79.2%; in test [6], 49.6%. Further, the growth in test [7] is -5.06% (active); in test [8] it was 97.8%; in [9] it was 71.1%; in [10] it was 66.8%; in [11], 88%; in [12] it was 70%. Moreover, the growth was 54.6% in [13]; 34.7% in [14]; 46.9% in test [15]; 60.2% in test [16]; 60.7% in [17].

The values are drawn from PubChem BioAssay (NCI).
